Compound activity (PubChem BioAssay)
Hits are enriched below; roughly 4.1% of the tested compounds scored in any of these assays.
AmpC detergent = AmpC beta-lactamase inhibition with detergent present; P00811; Potency, µM (top dose mostly 114 µM), inactives show top-dose activity change, negative = inhibition, hits mostly inhibitors; hit rate 0.041% among 370,000; AmpC hydrolysis of nitrocefin, absorbance 480 nm, 0.01% Triton; AID 485294;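 also: 0% = no-compound wells and -100% = no-enzyme wells; nearly all actives have a fitted effect of over 25% in size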
Target sequence (P00811 whole entry, looked up): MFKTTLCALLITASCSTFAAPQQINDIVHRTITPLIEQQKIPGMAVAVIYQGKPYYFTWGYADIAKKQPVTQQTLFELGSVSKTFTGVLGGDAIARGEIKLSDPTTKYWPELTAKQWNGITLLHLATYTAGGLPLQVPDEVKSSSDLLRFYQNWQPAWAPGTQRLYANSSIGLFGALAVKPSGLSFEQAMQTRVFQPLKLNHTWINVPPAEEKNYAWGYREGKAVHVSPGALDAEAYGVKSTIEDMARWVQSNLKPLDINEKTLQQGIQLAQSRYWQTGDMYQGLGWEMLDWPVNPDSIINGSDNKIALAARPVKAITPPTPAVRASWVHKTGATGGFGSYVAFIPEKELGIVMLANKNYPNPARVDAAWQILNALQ
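20 mM phosphate pH 7.0 + 0.01% (detergent screen) or 0.0001% Triton X-100; 5.3 nM AmpC reagent; cpd preinc 15 min RT; nitrocefin (800 uM stock) to start; A480 q20 s × 4 min; Activity was normalised to no-enzyme and no-compound control wells.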
AMA1 RON2 block = disrupts binding of P. falciparum AMA1 to RON2; AlphaScreen AMA1-biotinylated RON2 peptide binding; Potency, µM (highest dose often 58.2 µM), for inactives: at the highest dose activity change, negative = inhibition, most hits filed as inhibitors; hit rate 0.2% among 360,000; AID 720542;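 also: 0% = vehicle wells and -100% = peptide control; nearly all actives have a fitted effect of over 45% in size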
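AMA1 (3D7) with his tag at 25 nM final met compounds first, then biotinylated RON2 peptide at 25 nM; detection used donor plus acceptor beads, 10 µg/mL apiece, read by AlphaScreen after 30 min at room temperature.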
AmpC no deterg = AmpC beta-lactamase inhibition without detergent; P00811; AmpC nitrocefin hydrolysis, absorbance 480 nm, 0.0001% Triton; Potency, µM (series often up to 57.1 µM), without a hit: top-dose activity change, negative = inhibition, most hits filed as inhibitors; hit rate 0.52% among 330,000;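 also: plate controls were no compound for no effect and no enzyme for full effect; nearly all actives have a fitted effect of over 20% in size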
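AmpC (5.3 nM in the dispensed reagent) in 20 mM phosphate pH 7.0 with 0.01% (detergent screen) or 0.0001% Triton X-100 was preincubated with compounds for 15 min at room temperature. Nitrocefin was then added from an 800 uM solution, and hydrolysis was followed at 480 nm.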
FMDV antiviral = foot and mouth disease virus antiviral activity; FMDV antiviral cell-based qHTS; Potency, µM (titrated, usually from 57.9 µM), without a hit: at the highest dose activity change, negative = inhibition, usual class: inhibitors; hit rate 1.2% among 410,000; calls by dose curve; tested in HEK293T cells; also: read-out not given here; nearly all actives have a fitted effect of over 45% in size
Sm TGR block = inhibitors of Schistosoma mansoni thioredoxin glutathione reductase. Q962Y6. purified TGR, DTNB reduction, TNB absorbance 405 nm. Potency, µM (highest dose often 114 µM), for the others: top-dose activity change, negative = inhibition, actives largely listed as inhibitors. hit rate 3% among 360,000; also: nearly all actives have a fitted effect of over 60% in size
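TGR 20 nM + NADPH 100 uM (dispensed conc.), cpd preinc 15 min RT; start with NADPH (500 uM addition) then DTNB (15 mM addition). Kinetic TNB absorbance, 405 nm filter. Four-parameter Hill fit across titration.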
Numbers without * were called inactive; ? = inconclusive; nt = not tested or not shown; ! = not active in a repeat; [ ] = another dose, or the depositor's remark. Unless noted, calls follow the shape of the dose curve; as a rule, active = well fitted curve in the direction sought with a large enough effect; inconclusive = small, poorly fitted or top-dose-only effect, or another doubt; inactive = no such curve, though single readings can be large; an effect the other way counts as inactive or inconclusive. Unless noted, % is scaled to controls: 0 for no effect and ±100 for the full control effect; potency is read from the fitted curve at half-maximal effect.

SMILES | AmpC detergent | AMA1 RON2 block | AmpC no deterg | FMDV antiviral | Sm TGR block
COc1ccc(CNC(=O)c2cc3c(=O)n(C)c4ccccc4c3n2C)c(OC)c1 | 11% | nt | nt | 0% | 6%
COc1cc(CN2CCCCC2C(=O)Nc2ccc(Oc3ccccc3)nc2)ccc1O (centres undefined) | 7% | -5% | 54% | 5% | 1.8µM*
N#CCCn1c(=O)cnc2cnc(OCc3ccccc3)nc21 | nt | nt | nt | 7% | nt
CCNc1nc(NC(C)C)nc(N(C#N)C(C)C(=O)N(C)C)n1 (centres undefined) | -12% | 0% | 10% | 14% | -4%
CCOc1ccc(-c2c(C(=O)N/N=C/c3ccc(O)cc3)nnn2-c2nonc2N)cc1 | -7% | 13% | -38% | -18% | -19%
CCOC(=O)c1[nH]c(C)c(CCC(=O)Nc2ccc(C)cc2Cl)c1C | 25% | nt | nt | -19% | 2%
Cc1nc2ccc(S(=O)(=O)NCC(=O)N3CCc4ccccc4C3)cc2s1 | -12% | -5% | -1% | -15% | -9%
O=C1/C(=C/c2ccco2)SC(=S)N1CC1CCCO1 (centres undefined) | 10% | ? | -32% | 40% | 20µM*
O=C(c1ccco1)N1CCN=C1SCc1ccc(F)cc1 | ? | 25% | 8.9µM* | -1% | 5%
COc1ccc(N2C(=O)CC(n3cnc4ccccc43)C2=O)cc1 (centres undefined) | -2% | 0% | 1% | -25% | -22%
C#Cc1cccc(Nc2nc(NCCOC)nc3ccsc23)c1 | nt | 3% | nt | ? | nt
Cc1noc(C)c1C(=O)Nc1sc(C)c(-c2ccccc2)c1C#N | 5% | 7% | -15% | 28µM* | -1%
COC(=O)c1cc(CSc2nnc(NC3CCCCC3)s2)oc1C | 10% | 31% | -1% | ? | 45µM*
NC(=O)CN1C(=O)/C(=c2\sc3nc(=O)c(Cc4ccccc4)nn3c2=O)c2ccccc21 | 5% | 7% | -14% | -5% | 0.35µM*
O=C(c1cn(C2CCCN(Cc3cc(Cl)ccc3O)C2)nn1)N1CCCCC1 (centres undefined) | nt | nt | nt | -14% | nt
CCOC(=O)c1c(C)nc2cc(C)ccn12 | -9% | 8% | -11% | 45% | -6%
COc1cccc(C2c3c(-c4ccccc4O)n[nH]c3C(=O)N2CCc2ccc(OC)c(OC)c2)c1 (centres undefined) | -2% | nt | nt | -8% | 1%
CCCCCc1c2c(cc(O)c1C(=O)O)OC(=O)c1c(cc(OC)cc1C(=O)CCCC)O2 | -1% | -2% | -41% | 32µM*! | 40µM*
COc1ccccc1C(CNC(=O)c1oc2ccccc2c1C)N1CCCC1 (centres undefined) | 3% | -1% | -11% | -7% | 32µM*
CCOc1ccc(Br)cc1CNCCN1CCOCC1 | ? | -6% | -25% | -20% | 3%
Cc1ccc(C(=O)Nc2nnc(CC(=O)N/N=C/c3ccc(O)c(O)c3)s2)cc1 | -2% | ? | 35% | 8% | 45µM*
COc1ccc(Cl)cc1C(=O)Nc1ccc2oc(-c3ccc(C(C)(C)C)cc3)nc2c1 | 1% | nt | nt | 16% | -5%
CC1CN(c2ccccc2)c2nc3c(c(=O)[nH]c(=O)n3C)n2C1 (centres undefined) | 1% | -3% | -14% | -23% | 89µM*
CN(C)CCn1nnnc1SCC1=C(C(=O)O)N2C(=O)[C@@H](NC(=O)Cc3csc(N)n3)[C@H]2SC1 | ? | 28% | -23% | -13% | 32µM*
O=C(NCC1CCN(Cc2ccc(Cl)cc2)CC1)C1CCCN(c2ncnc3c2nc2n3CCCCC2)C1 (centres undefined) | 1% | 52% | 203% | 10µM* | -11%
SMILES | AmpC detergent | AMA1 RON2 block | AmpC no deterg | FMDV antiviral | Sm TGR block
Cc1cc(F)ccc1NC(=O)CCS(=O)(=O)c1cccc2nsnc12 | 2% | nt | nt | -2% | ?
N#Cc1ccccc1NC(=S)NC(=O)c1cccs1 | -12% | 103% | -20% | 42% | 3.5µM*
COc1ccc(-c2ccc3oc(-c4ccc(OC)cc4)c(C#CCO)c3c2)cc1 | nt | 11% | nt | 8.9µM* | nt
O=S(=O)(NCCn1ccc2ccccc21)c1ccccc1 | -14% | -2% | 25µM* | 27% | 6%
COc1ccc(N(C(=O)c2ccco2)S(=O)(=O)c2cccs2)cc1 | -5% | -18% | -6% | 21% | ?
CCOc1ccc(NC(=O)c2c(NCc3cccs3)sc3c2CCC(C)C3)cc1 (centres undefined) | -10% | nt | nt | 41% | -10%
O=C(NC(N1CCOCC1)C(Cl)(Cl)Cl)c1ccc(Br)cc1 (centres undefined) | -3% | -4% | -30% | 0% | ?
Cc1cccc(S(=O)(=O)NC(=O)C2(C)CCN2C(=O)Cc2cc(F)ccc2F)c1 (centres undefined) | nt | 40µM* | nt | -8% | nt
CC(=O)OCC1=C(C(=O)O)N2C(=O)C(NC(=O)CCn3nc(C)c(Cl)c3C)C2SC1 (centres undefined) | 3% | 2% | -12% | -9% | 28µM*
NCc1oc(-c2ccccc2)cc1C(=O)O | 4% | 3% | -23% | 45% | 45µM*
COc1ccccc1S(=O)(=O)Cc1ccc(C(=O)N2CCN(c3ccc(C)cc3)C(C)C2)o1 (centres undefined) | 2% | -4% | ? | 32µM* | ?
COc1cc(OC)c(NC(=O)CN(C)S(=O)(=O)c2ccc3c(c2)CCCC(=O)N3)cc1Cl | 4% | nt | nt | 0% | -5%
CCOc1ccc(NC(=O)Cn2c(=O)n(CCC(=O)NCCc3ccccc3)c(=O)c3ccccc32)cc1 | 2% | nt | nt | 7% | 4%
Cc1[nH]c(=O)[nH]c(=O)c1/C=N/NC(=O)CCNC(=O)OC(C)(C)C | 4% | 156% | -4% | -7% | 17%
CSc1nc(NCCOCCO)c2sc3nc(-c4ccco4)c4c(c3c2n1)CCC4 | ? | -5% | 139% | 40µM* | 3.2µM*
O=c1[nH]c(NC2CCCCC2)c([N+](=O)[O-])c(=O)[nH]1 | 89µM* | -6% | -13% | -6% | 6%
O=C(NCc1ccccn1)c1ccc(CS(=O)(=O)Cc2ccc(Cl)cc2)o1 | ? | 12% | -8% | -16% | 28µM*
CCN(CC)c1ccc(/C=C/C(=O)c2cccnc2)cc1 | 4% | 8% | -24% | -12% | 4%
O=C(COC(=O)CNC(=O)c1ccco1)Nc1ncc(Cl)cc1Cl | 0% | 7% | -19% | -2% | 40µM*
Oc1cc(-c2nc3ccccc3s2)cc2c1OCCN(Cc1cccn1-c1ncccn1)C2 | nt | nt | nt | 37% | nt
Oc1cccc(C=NCc2ccccc2)c1O | -13% | -15% | -32% | -16% | 50µM*
Cc1ccccc1N=Nc1c(O)n(C)c2ccccc12 | 4% | 4% | -11% | 1% | 35µM*
CCOC(=O)c1ccccc1Nc1cc(C)nc2nc(-c3ccco3)nn12 | 10% | nt | nt | 0% | 18µM*
